Compounds with a hit are over-represented: about 2.3% of the library has one in this group of screens.
M1 ag parental = counter-screen for M1 agonists: effect in parental CHO-K1 cells; Fluo-8 calcium fluorescence; scaled to maximal ATP response, vehicle zero; activation, % at 3 µM; actives 0.48% (n = 360,000); in the data active = activation above about 15%;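 also: untransfected CHO-K1 host cells lacking M1 receptor as counterscreen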
M1 antag = human M1 muscarinic receptor antagonists, primary screen, CHO-K1 cells, Fluo-8 calcium fluorescence, 1536-well. Muscarinic acetylcholine receptor M1 (Homo sapiens), P11229. inhibition, % at 3 µM. actives 1.3% (n = 360,000). CHO-K1 hM1, ACh EC80 antagonist;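 active = percent inhibition above its own plate's cutoff, namely the mean of that plate's compound wells plus 3 SD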;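 also: peak over basal fluorescence ratio during 140 s after agonist addition; 0% = ACh EC80 plus DMSO and 100% = DMSO alone without agonist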
Target sequence (P11229 whole entry, looked up): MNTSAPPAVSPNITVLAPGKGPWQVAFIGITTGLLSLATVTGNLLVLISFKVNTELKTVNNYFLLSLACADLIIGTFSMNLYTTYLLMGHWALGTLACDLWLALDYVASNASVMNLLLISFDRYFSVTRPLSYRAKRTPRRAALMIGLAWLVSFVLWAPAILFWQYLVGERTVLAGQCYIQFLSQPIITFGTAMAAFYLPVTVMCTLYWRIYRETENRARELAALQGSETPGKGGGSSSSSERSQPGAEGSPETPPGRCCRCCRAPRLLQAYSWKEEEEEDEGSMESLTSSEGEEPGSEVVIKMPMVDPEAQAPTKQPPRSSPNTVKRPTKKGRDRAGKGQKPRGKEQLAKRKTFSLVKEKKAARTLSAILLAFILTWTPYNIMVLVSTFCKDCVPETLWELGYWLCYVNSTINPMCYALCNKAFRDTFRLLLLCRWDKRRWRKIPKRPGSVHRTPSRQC
CHRM1 PAM = human M1 muscarinic receptor positive allosteric modulators, primary screen, CHO-K1 cells, Fluo-8 calcium fluorescence, 1536-well | CHO-K1 hM1, ACh EC20; 0% = ACh EC20, 100% = maximal ACh | AID 588819, 2011 | actives 0.088% (n = 360,000) | Muscarinic acetylcholine receptor M1 (Homo sapiens), P11229 | activation, % at 3 µM; in the data active = activation above about 19%, passing the limit was not always enough
CHO-K1 Ca antag = nonselective inhibitor or artifact in parental CHO-K1 cells; ATP-induced calcium, Fluo-8 fluorescence; inhibition, % at 3 µM; actives 0.6% (n = 360,000); AID 602250;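 active = inhibition above a per-plate cutoff, the plate's mean sample inhibition plus 3 SD, cut at about 24% in these data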;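 also: 0% = DMSO plus EC80 ATP and 100% = DMSO alone without ATP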
CHO-K1 Ca PAM = nonselective calcium activators in parental CHO-K1 cells, primary screen, counter-screen for M1 PAM project, cell-based, Fluo-8 calcium fluorescence, full deck, 1536-well | ATP EC20; 0% at ATP EC20, 100% at ATP max | activation, % at 3 µM | actives 0.02% (n = 360,000) | AID 602247, 2012;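 active = activation above the run cutoff, the mean activation of all test compounds plus 3 SD, cut at about 40% in these data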;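 also: peak over basal fluorescence ratio in a 140 s read after ATP addition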
M1 ag = human M1 muscarinic receptor agonists, primary screen, Fluo-8 calcium fluorescence, CHO-K1 cells, HTS | CHO-K1 hM1, agonist mode; 0% DMSO, 100% acetylcholine EC100 | activation, % at 3 µM | actives 0.33% (n = 360,000) | AID 588814, 2011;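 active = activation above the run's mean compound activation plus 3 SD, cut at about 16% in these data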;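 also: peak over basal fluorescence ratio within a 140 s kinetic read after compound addition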
The depositor's hits bear a star; ! = repeats disagree.

SMILES	M1 ag parental	M1 antag	CHRM1 PAM	CHO-K1 Ca antag	CHO-K1 Ca PAM	M1 ag
Cc1cc(OC2CCCCC2)nc(NCc2ccccc2)n1	0	-3	4	5	-2	-3
c1ccc(CCCN2CCOCC2)cc1	1	-15	13	-13	5	-2
CCOCC(=O)Nc1cc(C)on1	0	-8	11	-15	22	-2
COc1ccc(-c2cc(C(=O)N(C)Cc3ccccc3F)c3ccccc3n2)cc1OC	5	40*	-16	8	1	-2
CC(C)=CCN1CCN(C/C(Cl)=C/c2ccccc2)CC1CCO (stereo unspecified)	3	0	-15	-10	17	-6
Cc1cc(N2CCN(c3ccccc3)CC2)nc2ccccc12	24*	8	-8	-10	22	-3
COc1ccc(-n2nc(C(=O)NCc3ccco3)c3ccccc3c2=O)cc1	1	-6	1	-22	13	-2
COc1ccc(N(CC(=O)N2CCc3ccccc3C2)S(C)(=O)=O)cc1Cl	3	-9	0	-47	39	-4
CCC1CCCCN1CCCNC(=O)CN1C(=O)CSc2ccc(S(=O)(=O)N3CCC(C)CC3)cc21 (stereo unspecified)	0	39*	-14	-7	-4	-6
COC(=O)c1ccc(CSc2nnnn2C)o1	0	43*	-18	-10	20	-4
O=C(c1ccccc1)c1sc(N2CCCCCC2)nc1-c1ccccc1	-1	7	-17	-4	3	-4
O=S(=O)(c1ccc(NCc2ccccc2)cc1)N1CCOCC1	1	24	-8	25*	-26	-2
CCCCOc1ccc(C(=O)NCC(=O)NCCOc2ccccc2OC)cc1	-1	-8	4	-10	-6	-6
CCc1cc(OCCCCNCc2ccccc2)ccc1Cl	17*	30	-24	2	26	-2
Cc1ccc(SCC(=O)N2c3ccccc3Sc3ccccc32)cc1	0	0	-1	-15	17	-4
COc1ccccc1NS(=O)(=O)c1cc(NC(=O)c2ccc(Cl)nc2)ccc1Cl	16*	28*	-20	3	6	-1
CCN(CC(=O)NC1CCS(=O)(=O)C1)S(=O)(=O)c1ccc(Br)cc1 (stereo unspecified)	1	-20	12	-9	13	-3
O=C(c1ccc2c(c1)OCO2)C1CCCN(Cc2c(F)ccc(F)c2F)C1 (stereo unspecified)	-1	88*	-24	-19	10	-6
Cc1nn(C)c(C)c1CN(C)S(=O)(=O)c1ccc2ccccc2c1	11	24*	-12	25*	7	7
Cc1ccc(Nc2nc3ccccc3nc2Nc2c(C)n(C)n(-c3ccccc3)c2=O)cc1	0	-6	9	1	12	-4
Fc1ccccc1Cn1c2[n+](c3ccc(C(F)(F)F)cc31)CCCCC2	0	34*	-20	-3	6	-9
Cc1ccc(S(=O)(=O)c2cccc(S(=O)(=O)N3CCCC3)c2)cc1S(=O)(=O)N1CCCC1	6	55*	-20	6	15	-1
CCOC(=O)Cc1csc(SCC(=O)Nc2cc(Cl)ccc2Oc2ccccc2)n1	7	29	-11	29*	1	-2
COc1cc(CN(C)Cc2ccccc2)cc(OC)c1O	0	4	-2	-8	8	-2
CC(Nc1ncnc2ccccc12)c1ccccc1 (stereo unspecified)	11	27*	-7	24*	12	-2
SMILES	M1 ag parental	M1 antag	CHRM1 PAM	CHO-K1 Ca antag	CHO-K1 Ca PAM	M1 ag
CCOC(=O)N1CCC(N2CCCC(C(=O)c3cccc(OC)c3)C2)CC1 (stereo unspecified)	1	54*	-21	-5	0	-7
O=C(NC1CC1)C1CCN(C2CCN(C(=O)/C=C/c3ccc(F)cc3)CC2)CC1	0	-11	11	-3	15	-13
O=C1NC(=O)C2(CCCC2C(=O)O)N1 (stereo unspecified)	1	-9	4	-19	14	2
Cc1cc(C)nc(NS(=O)(=O)c2ccc(NC(=O)Cc3ccccc3)cc2)n1	5	15	-12	24*	-10	-4
Cc1ccc2c(c1)C(=O)N1[C@H]3c4cc(C)ccc4OC[C@@H]3[C@H](c3ccccc3)[C@]1(C)C(=O)N2	0	48*	-25	14	-14	-5
COc1cc(OC)cc(C(=O)N2CCN(C3CCC(C)CC3)CC2)c1 (stereo unspecified)	0	31*	-20	0	-11	-8
COCCCNCCCCOc1ccc(OCc2ccccc2)cc1	5	5	-4	5	1	-8
CCOC(=O)c1nc(Nc2ccc(N3CCC(C)CC3)cc2)c2ccccc2n1	2	-4	2	-6	8	4
CC[C@H]1C(=O)[C@@H](Cc2ccccc2)[C@@H]2CCN3C(=O)CCC[C@H]1[C@H]23	2	-9	10	-21	17	-10
CC12CCC(=O)C=C1CCC1C2C(O)CC2(C)C1CCC2(O)C(=O)COC(=O)COCC(=O)O (stereo unspecified)	1	-10	6	-12	1	-1
COC(=O)c1cc(S(=O)(=O)N2CCN(c3cccc(C)c3C)CC2)c[nH]1	8	34*	-21	13	-3	0
CC(=O)c1ccc(-c2cnc3c(NC=O)cc(-c4ccccc4Oc4ccccc4)cn23)cc1	0	4	-2	-14	17	-3
COc1ccc(CNC(=O)Cc2nn(C)c(=O)c3ccccc23)cc1	11	26	-11	24*	-6	4
CC(C)c1ccc(NC(=O)C2CSC3(C)CCC(=O)N23)cc1 (stereo unspecified)	0	-6	0	7	-23	-2
Cc1onc(-c2c(Cl)cccc2Cl)c1C(=O)N1CCc2ccccc2C1	0	41*	-23	-10	20	-6
Cc1ccc(C)c(OCc2cc(C(=O)NC3CCN(Cc4ccccc4)CC3)no2)c1	15	32*	-15	4	-7	3
CCOC(=O)c1c(NC(=S)N2CCN(C)CC2)sc2c1CCN(C(=O)OCC)C2	0	-12	15	-16	5	23*
COc1ccc(C(=O)NCCn2ccc3ccccc32)c(OC)c1	2	-26	4	-35	41*	2

Screening data (PubChem BioAssay)
